CYP2C19 inh – human CYP2C19 inhibition | 21% of 96,000 active | inhibition, % at 5 µM | AID 778 | CYP2C19 Supersomes, luciferin-H EGE luminescence, 30 min;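 active = CYP2C19 inhibition above a set limit at 5 µM in the primary screen, cut at about 50% in these data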
CYP2C9 inhib – blocks human cytochrome P450 2C9; P11712; AID 777; inhibition, % at 5 µM; 20% of 96,000 active; CYP2C9 Supersomes, luciferin-H conversion, luminescence;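 active = blocking of liver enzyme CYP2C9 beyond about 50% at 5 µM, limit read from the data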
Target sequence (P11712 whole entry, looked up): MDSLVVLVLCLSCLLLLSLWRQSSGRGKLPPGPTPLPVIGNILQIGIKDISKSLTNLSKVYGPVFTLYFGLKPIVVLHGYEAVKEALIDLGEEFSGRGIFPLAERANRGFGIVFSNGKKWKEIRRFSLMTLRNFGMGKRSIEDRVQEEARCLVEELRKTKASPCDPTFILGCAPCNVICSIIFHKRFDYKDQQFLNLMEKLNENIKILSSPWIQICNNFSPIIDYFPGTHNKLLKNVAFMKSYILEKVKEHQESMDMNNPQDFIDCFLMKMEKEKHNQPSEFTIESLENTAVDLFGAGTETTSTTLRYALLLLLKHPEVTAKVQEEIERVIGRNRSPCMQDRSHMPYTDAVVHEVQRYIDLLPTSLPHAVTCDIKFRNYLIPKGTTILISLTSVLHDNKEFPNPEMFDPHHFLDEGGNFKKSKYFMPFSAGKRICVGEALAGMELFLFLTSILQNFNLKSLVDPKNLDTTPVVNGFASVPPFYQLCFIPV
CYP2C19 act – activators of human cytochrome P450 2C19; P33261; recombinant CYP2C19, luciferin-H EGE luminescence; active compounds read high; 0 = fully inhibited enzyme, 1 = untreated enzyme; activation factor at 5 µM; 96,000 tested, under 10 active; AID 1025;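 active = activation factor of at least 2 at 5 µM in the primary screen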
EphB4 ephrin blk – blocks human EphB4 binding to ephrin-B2; EphB4 LBD / TNYL-RAW-Alexa532 peptide, fluorescence polarization; inhibition, % at 7 µM; 0.15% of 97,000 active;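 active = inhibition above the screen-wide mean inhibition plus 3 SD, cut at about 15% in these data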
CYP2C9 act – increases human cytochrome P450 2C9 activity. P11712. recombinant CYP2C9, luciferin-H conversion, luminescence; active compounds read high; factor 1 = untreated enzyme, 0 = blocked. activation factor at 5 µM. 1.4% of 96,000 active;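 active = activation factor of 2 or more for CYP2C9 at a 5 µM dose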
Large screens that a line does not name were inactive. A selection: hits, their analogues and other compounds. The true share with any hit is near 27%.

CCC(C)(C)NC(=O)CN(C(=O)CNS(=O)(=O)c1ccc(C)cc1)c1ccc2c(c1)OCCO2	CYP2C9 inhib 54
Cc1c([C@H]2[C@@H](CC#N)C2(C)C)c2ccccc2n1C	none
CC1(C)Oc2ccc3ccc(=O)oc3c2/C(=C/N)C1=O	none
CCN(c1ccc(OC)cc1)S(=O)(=O)c1ccc2c(c1)CCN2C(=O)CCC(=O)O	CYP2C9 inhib 70
COc1ccc(NC(=O)c2cccnc2N2CCCC2)cc1	CYP2C9 inhib 94.1
O=C(CCn1c(=O)c2sccc2n(Cc2cc(=O)n3ccccc3n2)c1=O)NCc1ccco1	none
COc1ccc(OC)c(C2CC(=O)N3CN(c4ccccc4)CSC3=C2C#N)c1 (stereo not drawn)	CYP2C9 inhib 60.2
Cc1cc2n(n1)C(c1ccsc1)Nc1ccccc1-2 (stereo not drawn)	CYP2C19 inh 61.1, CYP2C9 inhib 56.4
CCOc1ccc(-c2nnc3sc(-c4ccccc4OC)nn23)cc1	none (no result: CYP2C19 inh, CYP2C9 inhib, CYP2C19 act, CYP2C9 act)
CC(C)CCNC(=O)CN(C(=O)CCC(=O)Nc1ccccn1)c1ccc2c(c1)OCCO2	none (no result: CYP2C19 inh, CYP2C9 inhib, CYP2C19 act, CYP2C9 act)
O=C(CSc1nnc(-c2ccc(O)cc2)o1)N1CCOCC1	CYP2C9 act 2.5 (no result: EphB4 ephrin blk)
CN1C(=O)C(O)(C2OC(C)(C)CCC2=O)c2ccccc21 (stereo not drawn)	none
Oc1ccccc1C1=Nc2ncnn2C(c2ccccc2)C1 (stereo not drawn)	CYP2C19 inh 54 (no result: EphB4 ephrin blk)
CCn1c(SCC(=O)N2CCc3ccccc32)nnc1-c1ccncc1	CYP2C19 inh 63
O=C(NNS(=O)(=O)c1ccc2ccccc2c1)C1CCN(Cc2ccccc2)CC1	none
CCOc1c(OC)ccc2c3c(c(=O)oc12)CCCC3	CYP2C19 inh 75.9, CYP2C9 act 2.6
CCOc1cc(C2NC(=O)NC(C)=C2C(=O)NCc2ccccc2)c(Cl)cc1O (stereo not drawn)	none
CN(C)c1nc(-c2ccccn2)nnc1-c1ccccc1	CYP2C19 inh 51.0
COc1ccc(C(OC(=O)c2c(C)noc2C)C(=O)NC2CCCC2)cc1 (stereo not drawn)	CYP2C19 inh 50, CYP2C9 inhib 80
O=C(N/N=C/C1CCCCC1)c1ccccn1	none
Fc1ccc(Cn2ccc(-c3cnc(-c4ccccc4)s3)n2)cc1	CYP2C19 inh 92.0, CYP2C9 inhib 96.9
CCOc1ccc(-c2nnc(-c3ccncc3)o2)cc1	CYP2C19 inh 99
O=C(Cn1cnc([N+](=O)[O-])n1)NCc1ccccc1	none
COc1cc(O)c2c(c1)OC(C)(C)CC2=O	none
COc1cc(C2=NOC(C(=O)N3CCOCC3)C2)cc(OC)c1OC (stereo not drawn)	none
CCC(c1nnnn1Cc1ccccc1)N1CCN(C(=O)c2ccco2)CC1 (stereo not drawn)	none
CCOC(=O)C1=C(CSc2nc3c(cc2C#N)CN(C)CC3)OC(N)=C(C#N)C1c1ccc(Cl)cc1 (stereo not drawn)	none
Cc1ccc(C)c(Cn2c(=O)n(CCC(=O)NCc3ccco3)c(=O)c3sccc32)c1	none
Nc1cc(N)nc(SCCOc2ccccc2)n1	none
Cc1ccc(N(CC(=O)NCc2ccco2)C(=O)CCC(=O)Nc2ccccn2)cc1C	CYP2C19 inh 96
CCCN1C(=O)c2cc(C(=O)O)ccc2C1O (stereo not drawn)	none
Cc1nc2ccccc2n1CC(O)COCC1CC=CCC1 (stereo not drawn)	none
C=C(C)COc1ccc(-c2[nH]ncc2Oc2cccc(OC)c2)c(O)c1	CYP2C19 inh 93, CYP2C9 inhib 100
O=C(Nc1ccn(Cc2c(F)c(F)c(F)c(F)c2F)n1)c1cccc(Cn2cc([N+](=O)[O-])cn2)c1	none
O=C(CSc1nnc(-c2ccccc2)n1-c1ccccc1)NCc1ccco1	none
Cc1sc2ncn(CCC(=O)O)c(=O)c2c1C	CYP2C9 act 3.2
CC(=O)Nc1ccc(S(=O)(=O)N2CCN(Cc3ccccn3)CC2)cc1	none
CC(C)Cc1nc(N2CCN(C(=O)C(C)C)CC2)c(C#N)c2c1CCC2	CYP2C19 inh 83.7, CYP2C9 inhib 81.3
COc1ccccc1N1CCN(C(=O)C(F)F)CC1	none
COc1ccc(NC(=O)CN(Cc2ccccc2)S(C)(=O)=O)cc1	CYP2C19 inh 79.0
O=C(NCCO)c1cc2ccccc2c(=O)s1	none
CCOc1ccc(N2C(=O)NC(Cc3c[nH]c4ccccc34)C2=O)cc1 (stereo not drawn)	none
CCOc1ccc(-c2noc(COC)n2)cc1OC	none
c1csc(-c2nn3c(Cn4cnc5ccccc54)nnc3s2)c1	CYP2C19 inh 58
Cc1ccc(C)c(SCc2noc(C(=O)NC(C)C)c2C(=O)O)c1	CYP2C9 inhib 71.8
O=C(O)c1cc2ccccc2n1-c1ccccc1	CYP2C9 inhib 54 (no result: EphB4 ephrin blk)
O=C1c2cccnc2C(=O)N1c1cccc(-c2nc3ccccc3o2)c1	none
CC(C)(C)n1nnnc1C(c1cccs1)N(Cc1ccccc1)Cc1ccco1 (stereo not drawn)	CYP2C9 inhib 52.8
O=C1c2ccccc2C(O)N1Cc1ccc2c(c1)OCO2 (stereo not drawn)	CYP2C19 inh 83
CO/N=C/C(=N\Nc1ccc(OC)cc1)C(=O)c1ccc(OC)cc1	CYP2C9 inhib 68.5
CCOC(=O)c1ccccc1-n1c(C)cc(C2N=C(N)Nc3nc4ccccc4n32)c1C (stereo not drawn)	none
C#CCOC(=O)c1ccccc1C(=O)n1nnc2ccccc21	CYP2C19 inh 88.0, CYP2C9 inhib 66.1
O=C(NCc1cccnc1)NC1CCCN1S(=O)(=O)c1ccc(Cl)cc1 (stereo not drawn)	none
Cc1ccc(NS(=O)(=O)c2ccc(NC(=O)c3ccc(Br)o3)cc2)c(C)c1	CYP2C9 inhib 67
O=C(/C=C/c1cccc(Cl)c1)Nc1ccncc1	CYP2C19 inh 99, CYP2C9 inhib 99
O=C(CSc1nnc(-c2cccnc2)n1Cc1ccccc1)NCc1ccco1	none
CCCN(C(=O)c1cccs1)c1nnc(-c2ccncc2)s1	CYP2C19 inh 99, CYP2C9 inhib 55
CCCCN(CC)C(=O)c1cccc(Cl)c1	CYP2C19 inh 71
COc1cc(C2c3c(-c4ccccc4)n[nH]c3C(=O)N2c2ccc(C(=O)O)cc2)ccc1O (stereo not drawn)	none
CN(C(=O)c1cccc(C#N)c1)c1nnc(-c2ccncc2)s1	CYP2C19 inh 93.3, CYP2C9 inhib 70.3
CCN(CC)CCNC(=O)C1CCC(=O)N1CCc1ccccc1 (stereo not drawn)	none
CCOc1ccc(C2/C(=C(/O)c3ccccc3)C(=O)C(=O)N2CCCN(C)C)cc1OC (stereo not drawn)	none (no result: CYP2C19 inh, CYP2C9 inhib, CYP2C19 act, CYP2C9 act)
COc1ccc(NC(=O)N2CCC(c3ccccc3)C2)c(OC)c1 (stereo not drawn)	CYP2C19 inh 85, CYP2C9 act 2.1
CCn1c(SCc2nc(-c3ccccc3)no2)nc2ccccc21	CYP2C19 inh 88

Screening data deposited in PubChem BioAssay by several laboratories.
